Only some compounds are listed: those with a hit (about 3.2% of all), similar ones and a draw of the others.
TSHR agonist: agonists of human thyroid stimulating hormone receptor | P16473 | HEK293-CNG-TSHR cells (CNG channel as cAMP sensor), membrane potential dye, cAMP | Potency, µM (highest dose often 57.1 µM), actives largely listed as activators | 73,000 tested, 0.48% active | AID 926; active = well fitted activation curve with a large enough effect in the main read-out, with a control signal flat, not every such curve was filed as active; inconclusive = small, poorly fitted or top-dose-only effect, or a change in a side signal; inactive = no such curve, though single readings can be large or run the other way; reference of the percent scale not stated here;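 also: the control signal comes from parental cells without the receptor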
Target sequence (P16473 whole entry, looked up): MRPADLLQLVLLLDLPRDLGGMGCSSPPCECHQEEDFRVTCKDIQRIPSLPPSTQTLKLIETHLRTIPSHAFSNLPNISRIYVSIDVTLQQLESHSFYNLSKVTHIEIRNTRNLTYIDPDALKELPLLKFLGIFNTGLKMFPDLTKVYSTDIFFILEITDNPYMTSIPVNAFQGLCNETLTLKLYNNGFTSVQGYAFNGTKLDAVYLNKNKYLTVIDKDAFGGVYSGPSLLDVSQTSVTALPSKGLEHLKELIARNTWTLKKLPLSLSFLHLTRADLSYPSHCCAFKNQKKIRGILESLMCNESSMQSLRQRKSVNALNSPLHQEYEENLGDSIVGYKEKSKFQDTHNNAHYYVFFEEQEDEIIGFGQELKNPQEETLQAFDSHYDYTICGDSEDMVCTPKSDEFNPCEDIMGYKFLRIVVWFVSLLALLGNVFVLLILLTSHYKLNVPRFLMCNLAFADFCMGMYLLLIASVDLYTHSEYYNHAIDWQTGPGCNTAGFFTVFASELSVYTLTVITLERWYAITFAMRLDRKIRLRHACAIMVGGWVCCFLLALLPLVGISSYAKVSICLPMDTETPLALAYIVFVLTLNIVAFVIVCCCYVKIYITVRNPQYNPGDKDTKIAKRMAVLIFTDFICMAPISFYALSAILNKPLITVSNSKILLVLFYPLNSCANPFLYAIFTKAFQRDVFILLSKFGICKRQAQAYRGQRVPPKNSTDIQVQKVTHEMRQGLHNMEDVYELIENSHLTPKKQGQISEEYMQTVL
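HEK 293 cells stably expressing TSHR and a cAMP-gated CNG channel; parental CNG-only cells as counterscreen. Cells preloaded 60 min with membrane potential dye plus 100 uM RO 20-1724, then compound 30 min; fluorescence read at 590 nm.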
HEK293 cAMP ctrl: parental HEK293 cAMP activation (counter-screen); AID 938; parental HEK293 CNG cAMP sensor, membrane potential fluorescence; Potency, µM (doses to about 57.1 µM), usual class: activators; 73,000 tested, 2.5% active; also: nearly all actives have a fitted effect of over 55% in size
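Parental HEK 293 cells stably expressing a cAMP-gated CNG channel were loaded with membrane potential dye containing 100 uM RO 20-1724 for 60 min. Compound added for 30 min; depolarization read as fluorescence intensity at 590 nm.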
YjeE inh: YjeE (TsaE) inhibition, E. coli; P0AF67; purified YjeE enzyme, qHTS inhibition assay; Potency, µM; 71,000 tested, 0.05% active; AID 605
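Purified YjeE (10 uM) with BODIPY Texas Red-labeled ADP probe (2 uM); compounds pin-transferred, 15 min at room temperature. Binding inhibition read as decreased fluorescence polarization; ADP titration as control.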
BRCT PPI red: disrupts BRCA1 BRCT binding to phosphoprotein, red fluorophore readout; Potency, µM (titrated, usually from 76.9 µM), usual class: inhibitors; P38398; BRCT-phosphopeptide binding, red fluorescence polarization; 75,000 tested, 0.03% active
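Fluorescence polarization: 100 nM His-tagged BRCA1 BRCT with 100 nM TAMRA-labelled phospho-BACH1 decapeptide, phosphate buffer pH 7.3 with 150 mM NaCl, DTT, 0.01% Tween 20; 12 min RT. Binding inhibition seen as FP decrease.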
BRCT inh green: BRCA1 BRCT-phosphoprotein interaction inhibition; AID 875; P38398; BRCA1 BRCT-phosphopeptide binding, green fluorescence polarization; 75,000 tested, 0.05% active; Potency, µM (titrated, usually from 76.9 µM), usual class: inhibitors
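Compounds were incubated for 12 min at room temperature with a complex of 100 nM fluorescein-tagged pBACH1 decapeptide and 250 nM His-tagged BRCT protein. Buffer was phosphate pH 7.3 with EDTA, DTT and Tween 20. Disruption of binding lowers the polarization signal.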
DNA Pol III inh: blocks replication by bacterial DNA polymerase III holoenzyme; Potency, µM (doses to about 57.1 µM); 71,000 tested, 0.25% active; reconstituted DNA polymerase III holoenzyme replication, biochemical
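Reconstituted *E. coli* holoenzyme (0.35 nM Pol III, 1 nM beta, 154 nM SSB, 2 nM primase) was preincubated with compound for 15 min at RT. Synthesis on 1.4 nM ssM13Gori ran 35 min, then was stopped with PicoGreen/EDTA and read as dsDNA fluorescence.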
A number is an active result; [ ] = remark or other dose. Unless noted, calls follow the shape of the dose curve; as a rule, active = well fitted curve in the direction sought with a large enough effect; inconclusive = small, poorly fitted or top-dose-only effect, or another doubt; inactive = no such curve, though single readings can be large; an effect the other way counts as inactive or inconclusive.

How did N=C(N)CCNC(=O)[C@@H]1CCC(N)=N1 do in these assays?
TSHR agonist: inactive[11.4 µM]; HEK293 cAMP ctrl: inactive[11.4 µM]; YjeE inh: inactive; BRCT PPI red: inactive[15.4 µM]; BRCT inh green: inactive[15.4 µM]; DNA Pol III inh: inactive[11.4 µM]

What do the screens show for `CCCCC[C@H](O)/C=C/[C@H]1[C@H](O)CC(=O)[C@@H]1C/C=C\CCCC(=O)O`?
TSHR agonist: inconclusive; HEK293 cAMP ctrl: 0.01µM; BRCT PPI red: inactive; BRCT inh green: inactive

What do the screens show for `O=C(c1cc2c(=O)oc3ccccc3c2s1)N1CCN(c2ccccn2)CC1`?
TSHR agonist: inactive; HEK293 cAMP ctrl: inactive; YjeE inh: inactive; BRCT PPI red: inactive; BRCT inh green: inactive; DNA Pol III inh: inactive

Results for O=C(O)c1cccc(C(=O)O)c1S(=O)Cc1ccccc1 (configuration not stated) ?
TSHR agonist: inactive[11.4 µM]; HEK293 cAMP ctrl: inactive[11.4 µM]; YjeE inh: inactive; BRCT PPI red: inactive[15.4 µM]; BRCT inh green: inactive[15.4 µM]; DNA Pol III inh: inactive[11.4 µM]

What do the screens show for `N#Cc1cc2cc3c(cc2nc1SCC(=O)OC1CCCCC1)OCO3`?
TSHR agonist: inconclusive; HEK293 cAMP ctrl: 16µM; YjeE inh: inactive; BRCT PPI red: inactive; BRCT inh green: inactive; DNA Pol III inh: inactive

Results for O=C=Nc1ccc(Cl)c(Cl)c1 ?
TSHR agonist: inactive; HEK293 cAMP ctrl: inactive; YjeE inh: inactive; BRCT PPI red: inactive; BRCT inh green: inactive; DNA Pol III inh: inactive

Results for Cc1nonc1NC(=O)CSc1nc2cc(Cl)ccc2c2c1CCCC2 ?
TSHR agonist: inconclusive; HEK293 cAMP ctrl: inconclusive; YjeE inh: inactive; BRCT PPI red: inactive; BRCT inh green: inactive; DNA Pol III inh: inactive

What do the screens show for `CSCCC(NC(=O)c1ccccc1)c1nc(-c2ccccc2)no1` (configuration not stated)?
TSHR agonist: inconclusive; HEK293 cAMP ctrl: 16µM; YjeE inh: inactive; BRCT PPI red: inactive; BRCT inh green: inactive; DNA Pol III inh: inactive

What do the screens show for `CCC(/C=C/C(C)C1CCC2C3CCC4=CC(=O)CC[C@@]4(C)C3CC[C@@]12C)C(C)C` (some centres not stated)?
BRCT PPI red: inactive; BRCT inh green: inactive

How did CSc1nc(N)c2ncn([C@H]3O[C@H](COP(=O)(O)OP(=O)(O)O)[C@@H](O)[C@@H]3O)c2n1 do in these assays?
TSHR agonist: inactive; HEK293 cAMP ctrl: inactive; YjeE inh: 50µM; BRCT PPI red: inactive; BRCT inh green: inactive; DNA Pol III inh: inactive

How did Cc1ccc(N(C(=O)Cn2nnc(-c3ccc(C)o3)n2)C(C(=O)NC2CCCC2)c2ccco2)cc1 (configuration not stated) do in these assays?
TSHR agonist: inactive; HEK293 cAMP ctrl: inactive; YjeE inh: inactive; BRCT PPI red: inactive; BRCT inh green: inactive; DNA Pol III inh: inactive

How did Cc1ccc2cc(CN(Cc3ccco3)C(=O)C3CCCCC3)c(=O)[nH]c2c1C do in these assays?
TSHR agonist: inconclusive; HEK293 cAMP ctrl: 20µM; YjeE inh: inactive; BRCT PPI red: inactive; BRCT inh green: inactive; DNA Pol III inh: inactive

How did COC(=O)C1=C(C)NC(C)=C([N+](=O)[O-])[C@@H]1c1ccccc1C(F)(F)F do in these assays?
TSHR agonist: inactive; HEK293 cAMP ctrl: inactive; YjeE inh: inactive; BRCT PPI red: inactive; BRCT inh green: inactive; DNA Pol III inh: inactive

What do the screens show for `CCC[C@@H]1C[C@@]1(CCC)[C@@H](NP(=O)(c1ccccc1)c1ccccc1)c1ccc(C(=O)OC)cc1`?
TSHR agonist: inconclusive; HEK293 cAMP ctrl: 12.6µM; YjeE inh: inactive; BRCT PPI red: inactive; BRCT inh green: inactive; DNA Pol III inh: inactive

How did COCCNc1nc(C)nc2c1nc(-c1ccccc1)n2CCN1CCCCC1 do in these assays?
TSHR agonist: inconclusive; HEK293 cAMP ctrl: inconclusive; YjeE inh: inactive; BRCT PPI red: inactive; BRCT inh green: inactive; DNA Pol III inh: inactive

What do the screens show for `Cc1ccc(-c2nnn(CC(=O)N(CC(=O)NC(C)C)c3cnc4ccccc4c3)n2)o1`?
TSHR agonist: inactive; HEK293 cAMP ctrl: inactive; YjeE inh: inactive; BRCT PPI red: inactive; BRCT inh green: inactive; DNA Pol III inh: inactive

Screening data as filed in PubChem.
